# Source: PubChem BioAssay (NCATS)
# Records with an inconclusive call do not appear. Active and inactive are the calls of the source. Unless noted, the call rests on the fitted dose curve.
# Legend:
# [1] = target: Lysosomal acid glucosylceramidase (Homo sapiens) (UniProt P04062); test: Glucocerebrosidase-p2 (AID 348; in the data active means potency below about 10 µM; further: potency means the concentration at half of the fitted maximal effect); details: purified GBA, blue fluorogenic substrate, 40 min
# How it was run: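 Compounds titrated from 0.6 nM upwards against 0.2 nM enzyme in pH 5.9 citric acid/KH2PO4, taurocholate, tween-20; blue fluorogenic substrate 80 uM, 40 min room temperature, stopped and read Ex 365/Em 440 for AC50.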
# [2] = AP1 Signaling Pathway (AID 357; active means well fitted curve in either direction with a large enough effect, not every such curve was filed as active; further: on the % scale 0 is the no-effect control and ±100 the full control effect); details: ME-180 AP-1-bla reporter, EGF-induced, beta-lactamase ratio, 5 h; at 7.69 µM (top of the series) unless noted
# How it was run: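 Titration-series screen for positive or negative modulators of EC50 EGF-induced signaling in ME-180 cells carrying an AP-1-driven beta-lactamase reporter. After 5 hours at 37 degrees Celsius, CCF4 460nm/530nm emission ratio gave %Activity; AC50 values derived.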
# [3] = target: Cytochrome P450 1A2 (Homo sapiens) (UniProt P05177); test: p450-cyp1a2 (AID 410); details: recombinant CYP1A2, luciferin-ME demethylation, luminescence; series mostly up to 57 µM; further: potency means the concentration at half of the fitted maximal effect
# How it was run: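 Luminescent readout of luciferin formed from Luciferin-ME by human CYP1A2; data normalized against complete inhibition by 57 uM furafylline. Enzyme 20nM, substrate 100uM at Km, 100mM KPO4 buffer, 60 min reaction at room temperature.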
# [4] = Stat Signaling Pathway (AID 446; active means well fitted curve in either direction with a large enough effect, not every such curve was filed as active;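 further: ME-180 cervical cancer cells given 40 pM IL-6 alongside compound; SIE-controlled beta-lactamase reporter measured as 460/530 nm FRET emission ratio; on the % scale 0 is the no-effect control and ±100 the full control effect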); details: ME-180 SIE beta-lactamase reporter, IL-6 stimulated, 5 h; at 7.69 µM (top of the series) unless noted
# How it was run: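 Screening format detects activators and inhibitors alike: ME-180 SIE-bla cells stimulated at 40 pM IL-6 for 5 hrs with compound, then dual-emission beta-lactamase read at 405 nm excitation.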
# [5] = target: Glucocorticoid receptor (Homo sapiens) (UniProt P04150); test: GR-EFC Redistribution (AID 451); details: CHO-K1 GR-EFC translocation, beta-gal luminescence, 2 h; further: potency means the concentration at half of the fitted maximal effect
# How it was run: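 CHO-K1 cells stably expressing nuclear-localized β-gal enzyme acceptor and GR fused C-terminally to the enzyme donor fragment; ligand-driven nuclear translocation restores β-gal by complementation. Compounds titrated up to 46 uM final, 2 h at 37 °C; luminescence read.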
# [6] = target: 3',5'-cyclic-AMP phosphodiesterase 4B (Homo sapiens) (UniProt Q07343); test: qHTS Assay for Inhibitors of PDE-IV (AID 607; active means well fitted activation curve with a large enough effect in the main read-out, with a control signal flat, not every such curve was filed as active; further: % of control where 0% means no effect); details: HEK293 ACTOne CNG channel cells, membrane potential fluorescence; series mostly up to 22.9 µM
# How it was run: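 The readout is membrane depolarisation from a cAMP-sensing CNG channel, detected with a potential dye at ex 535/em 590. Cells were HEK293-derived (endogenous PDE-IV) at 1000 cells/well, titrated up to 22.9 uM final.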
# [7] = qHTS Assay for Lipid Storage Modulators (AID 1519); details: Drosophila S3 cells, BODIPY lipid droplet/cell ratio, laser cytometry, cells loaded with oleic acid; for activity change, negative = inhibition: at 57.5 µM (top of the series)
# How it was run: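 Cells seeded at 5,000 per well were treated with compounds over a concentration series and loaded with oleic acid (400 uM, as added). Lipid droplet fluorescence (488 nm excitation, 500-530 nm channel) was read by laser-scanning cytometry and normalized to 20 uM Triacsin C.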
# [8] = Primary qHTS for small molecule stabilizers of the endoplasmic reticulum resident proteome: Secreted ER Calcium Modulated Protein (SERCaMP) assay (AID 1508630; active means well fitted curve in the direction sought with a large enough effect; an effect the other way counts as inactive or inconclusive; further: on the % scale 0 is the no-effect control and ±100 the full control effect); details: SH-SY5Y GLuc-SERCaMP (Gaussia luciferase released on ER calcium loss) secretion, thapsigargin, luminescence; series mostly up to 38.4 µM
# How it was run: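 GLuc-SERCaMP-expressing SH-SY5Y cells, pretreated 16 h with compound, are challenged with thapsigargin to empty ER calcium stores; after 4 h, coelenterazine is added directly to the medium and luminescence is imaged.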
# [9] = NFAT Signaling Pathway (AID 444; active means well fitted curve in either direction with a large enough effect, not every such curve was filed as active;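 further: carbachol stimulus at about its EC50 of 1 µM final; on the % scale 0 is the no-effect control and ±100 the full control effect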); details: Jurkat NFAT-bla M1, carbachol, beta-lactamase ratio, 5 h; at 7.69 µM (top of the series) unless noted
# How it was run: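 Jurkat cells carrying an NFAT-driven β-lactamase reporter and co-transfected muscarinic M1 receptor were treated with compound plus carbachol (1 uM final, an EC50 level) for 5 h at 37 °C. CCF4 loading followed for 1 h at RT; 460/530 nm ratio gave %activity.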
# [10] = target: Glucocorticoid receptor (Homo sapiens) (UniProt P04150); test: GR-GFP Redistribution (AID 450;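 active means compounds whose dose series gives a full or clear partial fitted curve of increased nuclear translocation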; further: potency means the concentration at half of the fitted maximal effect); details: U2OS GR-GFP nuclear translocation, laser cytometry, 2 h
# [11] = target: Mitogen-activated protein kinase 10 (Mus musculus) (UniProt Q61831); test: JNK3 AlphaScreen Assay (AID 530; active means well fitted curve in either direction with a large enough effect, not every such curve was filed as active); details: JNK3 lysate, c-Jun phosphorylation; series mostly up to 57.1 µM
# How it was run: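 Inhibitors reduce antibody binding to phosphorylated biotin-cJun, lowering AlphaScreen luminescence. Lysates from HepG2 cells pre-activated by IL-1beta plus TNF-alpha supplied JNK3; compounds were titrated.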
# [12] = target: Cytochrome P450 3A4 (Homo sapiens) (UniProt P08684); test: qHTS Assay for Activators of Cytochrome P450 3A4 (AID 885; active means well fitted curve in the direction sought with a large enough effect; an effect the other way counts as inactive or inconclusive; further: nearly all actives have a fitted effect of over 65% in size); details: recombinant CYP3A4, Luciferin-PPXE luminescence, 60 min; series mostly up to 57.1 µM
# How it was run: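 Steps: enzyme/substrate mix dispensed; compound added, 10 min RT; NADPH regeneration solution added, 60 min RT; luciferin detection buffer stops reaction; 20 min later luminescence measured.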
# [13] = target: Ubiquitin carboxyl-terminal hydrolase 1 (Homo sapiens) (UniProt O94782); test: Inhibitors of USP1/UAF1: Pilot qHTS (AID 504865; active means well fitted curve in the direction sought with a large enough effect; an effect the other way counts as inactive or inconclusive;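 further: rhodamine fluorescence freed from ubiquitin-rhodamine substrate followed over time; top concentration of the series differs between compounds; on the % scale 0 is the no-effect control and ±100 the full control effect; nearly all actives have a fitted effect of over 35% in size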); details: purified USP1/UAF1, Ub-rhodamine cleavage fluorescence; series mostly up to 54.9 µM
# How it was run: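 1nM USP1/UAF1 + cpd, 15 min RT; start w/ Ub-Rho 150nM final; kinetic FL 480/540 nm, 6 reads q60 s. Buffer 50mM HEPES pH 7.8, 0.5mM EDTA, 1mM TCEP, 0.01% Tween-20, 0.1 mg/ml BSA.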
# [14] = target: Cytochrome P450 3A4 (Homo sapiens) (UniProt P08684); test: qHTS Assay for Inhibitors and Substrates of Cytochrome P450 3A4 (AID 884; active means well fitted curve in the direction sought with a large enough effect; an effect the other way counts as inactive or inconclusive; further: potency means the concentration at half of the fitted maximal effect; nearly all actives have a fitted effect of over 50% in size); details: recombinant CYP3A4, Luciferin-PPXE luminescence; series mostly up to 57.1 µM
# How it was run: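 20 nM human CYP3A4 with 25 uM Luciferin-PPXE (at KM) in 200 mM KPO4, preincubated 10 min with compound; NADPH regeneration started a 60 min RT reaction. Luciferin detected by luminescence, normalized to 57 uM ketoconazole as full inhibition.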
# [15] = measured here: cell count channel max response
# [16] = measured here: lipid channel max response
# Cytochrome P450 3A4 (Homo sapiens), sequence (P08684 whole entry, looked up): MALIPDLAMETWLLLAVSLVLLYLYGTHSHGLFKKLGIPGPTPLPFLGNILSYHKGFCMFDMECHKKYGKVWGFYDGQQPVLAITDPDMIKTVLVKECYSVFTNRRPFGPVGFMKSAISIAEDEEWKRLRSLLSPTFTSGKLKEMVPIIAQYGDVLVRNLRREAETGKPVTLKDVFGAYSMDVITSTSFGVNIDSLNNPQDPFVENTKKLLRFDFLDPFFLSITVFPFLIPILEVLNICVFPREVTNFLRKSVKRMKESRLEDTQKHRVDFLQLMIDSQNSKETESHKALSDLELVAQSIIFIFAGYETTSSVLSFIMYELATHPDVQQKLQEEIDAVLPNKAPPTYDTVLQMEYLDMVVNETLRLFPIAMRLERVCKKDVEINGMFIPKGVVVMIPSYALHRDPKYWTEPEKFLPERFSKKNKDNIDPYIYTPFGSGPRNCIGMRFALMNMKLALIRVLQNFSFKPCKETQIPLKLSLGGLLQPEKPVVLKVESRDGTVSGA
# Cytochrome P450 1A2 (Homo sapiens), sequence (P05177 whole entry, looked up): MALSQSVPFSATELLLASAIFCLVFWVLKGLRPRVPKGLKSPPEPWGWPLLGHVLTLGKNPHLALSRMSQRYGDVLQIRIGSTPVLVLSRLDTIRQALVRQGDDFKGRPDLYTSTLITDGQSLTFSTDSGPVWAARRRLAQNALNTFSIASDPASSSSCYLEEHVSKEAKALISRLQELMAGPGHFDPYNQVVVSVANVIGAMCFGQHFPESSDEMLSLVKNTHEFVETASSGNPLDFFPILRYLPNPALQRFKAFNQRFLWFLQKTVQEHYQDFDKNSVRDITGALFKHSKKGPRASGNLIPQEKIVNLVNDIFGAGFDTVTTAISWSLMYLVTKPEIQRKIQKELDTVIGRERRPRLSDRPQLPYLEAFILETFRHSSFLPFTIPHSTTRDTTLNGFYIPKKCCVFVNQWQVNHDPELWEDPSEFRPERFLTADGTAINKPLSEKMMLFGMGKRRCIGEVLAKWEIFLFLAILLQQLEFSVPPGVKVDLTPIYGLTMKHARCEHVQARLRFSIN
# Glucocorticoid receptor (Homo sapiens), sequence (P04150 whole entry, looked up, the tested form may be a part): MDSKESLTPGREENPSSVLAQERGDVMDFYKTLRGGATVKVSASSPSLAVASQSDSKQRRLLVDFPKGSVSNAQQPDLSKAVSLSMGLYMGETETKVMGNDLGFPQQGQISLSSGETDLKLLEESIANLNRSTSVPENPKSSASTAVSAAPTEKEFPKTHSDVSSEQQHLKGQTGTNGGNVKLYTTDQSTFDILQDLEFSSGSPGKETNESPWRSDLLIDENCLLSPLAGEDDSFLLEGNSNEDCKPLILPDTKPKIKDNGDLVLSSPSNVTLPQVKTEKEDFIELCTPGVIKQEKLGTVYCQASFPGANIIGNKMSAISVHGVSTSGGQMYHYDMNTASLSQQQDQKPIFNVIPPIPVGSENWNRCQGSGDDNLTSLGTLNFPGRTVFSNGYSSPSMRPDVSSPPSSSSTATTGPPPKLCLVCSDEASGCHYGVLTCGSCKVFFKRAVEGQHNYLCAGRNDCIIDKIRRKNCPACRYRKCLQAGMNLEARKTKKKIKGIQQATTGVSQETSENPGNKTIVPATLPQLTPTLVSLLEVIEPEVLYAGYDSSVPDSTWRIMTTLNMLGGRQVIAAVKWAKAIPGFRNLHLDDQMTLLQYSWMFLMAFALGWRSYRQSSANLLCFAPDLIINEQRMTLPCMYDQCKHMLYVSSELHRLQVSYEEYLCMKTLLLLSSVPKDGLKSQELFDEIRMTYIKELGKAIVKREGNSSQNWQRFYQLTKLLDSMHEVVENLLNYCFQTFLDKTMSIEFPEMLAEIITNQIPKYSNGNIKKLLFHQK
# Lysosomal acid glucosylceramidase (Homo sapiens), sequence (P04062 whole entry, looked up): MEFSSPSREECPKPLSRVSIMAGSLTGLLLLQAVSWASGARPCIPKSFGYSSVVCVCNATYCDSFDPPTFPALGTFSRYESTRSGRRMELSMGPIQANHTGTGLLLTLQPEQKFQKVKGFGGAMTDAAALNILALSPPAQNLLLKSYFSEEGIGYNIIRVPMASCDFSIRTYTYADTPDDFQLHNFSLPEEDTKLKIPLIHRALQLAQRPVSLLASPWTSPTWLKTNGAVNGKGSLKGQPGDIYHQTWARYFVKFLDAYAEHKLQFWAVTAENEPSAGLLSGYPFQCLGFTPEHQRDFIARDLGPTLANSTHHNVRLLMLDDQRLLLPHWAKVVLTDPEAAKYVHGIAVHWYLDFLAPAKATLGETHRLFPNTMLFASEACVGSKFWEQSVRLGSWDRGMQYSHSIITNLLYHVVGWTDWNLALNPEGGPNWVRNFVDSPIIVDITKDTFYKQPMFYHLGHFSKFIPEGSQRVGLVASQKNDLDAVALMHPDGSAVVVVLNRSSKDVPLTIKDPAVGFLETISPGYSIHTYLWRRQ
# 3',5'-cyclic-AMP phosphodiesterase 4B (Homo sapiens), sequence (Q07343 whole entry, looked up): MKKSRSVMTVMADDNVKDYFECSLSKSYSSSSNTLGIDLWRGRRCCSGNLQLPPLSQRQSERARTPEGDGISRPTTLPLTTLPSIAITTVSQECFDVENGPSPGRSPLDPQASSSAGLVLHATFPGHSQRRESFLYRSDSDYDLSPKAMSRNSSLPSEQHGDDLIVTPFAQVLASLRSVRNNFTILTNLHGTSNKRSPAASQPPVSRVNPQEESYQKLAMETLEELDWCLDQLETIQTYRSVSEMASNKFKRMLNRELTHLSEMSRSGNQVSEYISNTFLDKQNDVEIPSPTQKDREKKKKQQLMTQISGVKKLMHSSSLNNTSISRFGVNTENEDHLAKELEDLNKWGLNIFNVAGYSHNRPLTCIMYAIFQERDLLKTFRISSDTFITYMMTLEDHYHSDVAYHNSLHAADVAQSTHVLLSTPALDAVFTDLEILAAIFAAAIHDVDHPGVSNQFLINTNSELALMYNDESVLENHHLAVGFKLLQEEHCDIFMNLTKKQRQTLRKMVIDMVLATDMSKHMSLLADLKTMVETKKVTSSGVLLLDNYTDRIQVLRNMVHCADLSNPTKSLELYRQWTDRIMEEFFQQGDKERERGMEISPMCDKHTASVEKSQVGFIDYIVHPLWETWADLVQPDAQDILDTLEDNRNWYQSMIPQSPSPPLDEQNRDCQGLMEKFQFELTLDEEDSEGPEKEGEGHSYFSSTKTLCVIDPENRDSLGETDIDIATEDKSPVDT
# Ubiquitin carboxyl-terminal hydrolase 1 (Homo sapiens), sequence (O94782 whole entry, looked up): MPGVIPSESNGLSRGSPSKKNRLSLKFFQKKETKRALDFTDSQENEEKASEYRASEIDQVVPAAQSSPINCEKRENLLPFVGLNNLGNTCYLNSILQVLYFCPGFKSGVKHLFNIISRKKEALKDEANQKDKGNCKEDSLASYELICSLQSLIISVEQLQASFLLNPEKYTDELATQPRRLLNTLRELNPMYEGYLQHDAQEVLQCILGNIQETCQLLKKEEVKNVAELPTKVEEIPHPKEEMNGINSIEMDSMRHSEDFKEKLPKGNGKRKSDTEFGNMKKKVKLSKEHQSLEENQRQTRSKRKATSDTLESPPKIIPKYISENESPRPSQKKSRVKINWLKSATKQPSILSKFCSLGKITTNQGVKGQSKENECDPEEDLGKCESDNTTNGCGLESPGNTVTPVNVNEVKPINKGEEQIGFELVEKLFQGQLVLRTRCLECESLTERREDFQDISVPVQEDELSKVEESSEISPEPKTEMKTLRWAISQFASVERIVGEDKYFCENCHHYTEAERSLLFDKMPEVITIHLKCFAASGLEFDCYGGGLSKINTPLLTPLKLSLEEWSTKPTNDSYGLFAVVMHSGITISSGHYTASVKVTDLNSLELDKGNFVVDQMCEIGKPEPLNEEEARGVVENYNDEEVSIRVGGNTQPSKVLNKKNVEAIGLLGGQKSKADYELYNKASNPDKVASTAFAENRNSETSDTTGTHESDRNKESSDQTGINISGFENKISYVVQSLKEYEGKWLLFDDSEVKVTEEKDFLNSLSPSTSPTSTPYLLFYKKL
SMILES,Potency [1],"activity change, negative = inhibition [2]",Potency [3],"activity, negative = inhibition [4]",Potency [5],Potency [6],"activity change, negative = inhibition [7]","max response [7, 15]","max response [7, 16]",Potency [8],"activity change, negative = inhibition [9]",Potency [10],outcome [11],Potency [12],Potency [13],Potency [14]
O=C(c1ccco1)N1CCC2(CC1)CCN(c1cccc(-c3ccccc3)c1)CC2,> 11.4 µM (inactive),8.59% (inactive),15.8 µM (active),-16.1% (inactive),> 46 µM (inactive),inactive,5.77% (inactive),-0.036%,9.11%,inactive,,,,,,
COCCn1c(=O)cnc2cnc(Nc3cccc(OC)c3)nc21,> 11.4 µM (inactive),,0.794 µM (active),,> 46 µM (inactive),inactive,,,,inactive,-0.925% (inactive),> 9.22 µM (inactive),inactive,inactive,inactive,
NCC1OC(O[C@@H]2[C@H](O)[C@@H](OC3C(O)C(N)CC(N)C3OC3OC(CO)C(O)C(O)C3N)O[C@@H]2CO)C(N)C(O)C1O (stereo partly drawn),,,,,,,1.08% (inactive),-5.44%,-4.61%,,,,,,,
O=C(Nc1ccccc1)N1CCC2(CC1)CCN(C(=O)c1ccncc1)CC2,> 11.4 µM (inactive),-8.86% (inactive),,2.23% (inactive),> 46 µM (inactive),inactive,7.6% (inactive),12.3%,27.7%,inactive,-7.39% (inactive),,inactive,,,
O=c1c(-c2ccc(Cl)cc2)nc2cnc(N3CCNCC3)nc2n1Cc1cccs1,> 11.4 µM (inactive),,12.6 µM (active),,> 46 µM (inactive),inactive,,,,inactive,,> 9.22 µM (inactive),,inactive,,5.01 µM (active)
O=C(Cc1ccc(Cl)c(Cl)c1)OCCN1CCCC1,,17.4% [at 38 µM] (inactive),12.6 µM (active),15.9% [at 38 µM] (inactive),> 46 µM (inactive),inactive,1.23% (inactive),-1.75%,-0.355%,,-14.7% [at 38 µM] (inactive),> 46 µM (inactive),inactive,,,
